# Data from PubChem BioAssay (NCI).
# Compounds without any hit were thinned out: in the full panel of roughly 79,000, 15% have a hit. A number with no mark means an inactive call. The source made the active and inactive calls. Cut-off read from the data, not from the text of the source: active = growth inhibition above about 70%; inactive = the rest.
# Assays:
# [1] = NCI Yeast Anticancer Drug Screen. Data for the rad52 strain (AID 147);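 note: 0% = growth of vehicle-treated control cultures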; conditions: S. cerevisiae rad52 mutant growth inhibition, stronger effect = higher value
# Outline: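 DNA repair-defective yeast; compound exposure; growth scored against vehicle controls.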
# [2] = NCI Yeast Anticancer Drug Screen. Data for the wt1 strain (AID 149);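 note: 0% = growth of vehicle-treated wt1 cultures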; conditions: S. cerevisiae wt1 strain (SPY 50644) growth inhibition, stronger effect = higher value
# Outline: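 wt1 strain grown with compound or vehicle; inhibition taken from the growth difference.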
# [3] = NCI Yeast Anticancer Drug Screen. Data for the rad50EPP+ strain (AID 151);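 note: 0% = growth of vehicle-treated control cultures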; conditions: S. cerevisiae rad50 mutant strain, stronger effect = higher value
# Outline: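 rad50EPP+ yeast treated with test compounds. Readout: growth vs vehicle control.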
# [4] = NCI Yeast Anticancer Drug Screen. Data for the mgt1 strain (AID 153); conditions: S. cerevisiae mgt1 mutant growth inhibition, stronger effect = higher value
# Outline: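 Growth inhibition relative to vehicle controls was scored for the mgt1 yeast strain after compound exposure.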
# [5] = NCI Yeast Anticancer Drug Screen. Data for the rad50 strain (AID 155);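 note: 0% = growth of vehicle-only cultures of the same strain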; conditions: S. cerevisiae rad50 strain growth inhibition, stronger effect = higher value
# Outline: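 DNA repair mutant yeast, compound exposure, growth read-out; inhibition is taken relative to vehicle.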
# [6] = NCI Yeast Anticancer Drug Screen. Data for the mec2-1 strain (AID 157); conditions: S. cerevisiae mec2-1 strain, stronger effect = higher value
# Outline: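 Growth inhibition is read against vehicle-treated controls after compound exposure of the mec2-1 yeast strain, which is defective in DNA damage repair or cell cycle control.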
# [7] = NCI Yeast Anticancer Drug Screen. Data for the rad14 strain (AID 159);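 note: 0% = growth of vehicle-treated control cultures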; conditions: S. cerevisiae rad14 strain growth inhibition, stronger effect = higher value
# Outline: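 DNA repair-defective yeast, compound-exposed; % growth inhibition derived by comparison with vehicle-treated controls.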
# [8] = NCI Yeast Anticancer Drug Screen. Data for the sgs1 mgt1 strain (AID 161);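 note: 0% = growth of cultures given vehicle only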; conditions: S. cerevisiae sgs1 mgt1 strain, stronger effect = higher value
# Outline: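 This yeast growth screen uses a strain with defined DNA-repair lesions; compound-treated growth is compared with vehicle-treated growth.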
# [9] = NCI Yeast Anticancer Drug Screen. Data for the CLN2oe strain (AID 163);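 note: 0% = growth of vehicle-only control cultures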; conditions: S. cerevisiae CLN2oe strain, stronger effect = higher value
# Outline: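 Compound-treated yeast; growth vs vehicle ctrl = % inhibition. Genetically altered strain (cell-cycle control).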
# [10] = NCI Yeast Anticancer Drug Screen. Data for the cln2 rad14 strain (AID 165);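 note: 0% = growth equal to vehicle treated cultures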; conditions: S. cerevisiae cln2 rad14 strain, stronger effect = higher value
# Outline: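 Growth inhibition, relative to vehicle-treated controls, is the read-out. The test organism is a yeast strain with defined genetic alterations, cln2 rad14.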
# [11] = NCI Yeast Anticancer Drug Screen. Data for the bub3 strain (AID 167); conditions: S. cerevisiae bub3 mutant strain, stronger effect = higher value
# Outline: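 In this screen, a yeast mutant lacking normal mitotic checkpoint function is challenged with compound. Relative growth versus vehicle gives the inhibition value.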
# [12] = NCI Yeast Anticancer Drug Screen. Data for the mlh1 strain (AID 171);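 note: 0% = growth of vehicle-treated control cultures of the same strain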; conditions: S. cerevisiae mlh1 strain growth inhibition, stronger effect = higher value
# Outline: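 Compounds are applied to a genetically altered yeast strain, and its growth is compared with that of vehicle-treated cultures to give percent inhibition.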
# [13] = NCI Yeast Anticancer Drug Screen. Data for the sgs1 strain (AID 173);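 note: 0% = growth of vehicle-only control cultures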; conditions: S. cerevisiae sgs1 mutant, stronger effect = higher value
# Outline: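 Compounds applied to genetically altered yeast; growth compared with vehicle-treated cultures to give % inhibition.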
# [14] = NCI Yeast Anticancer Drug Screen. Data for the mlh1 rad18 strain (AID 175); conditions: S. cerevisiae mlh1 rad18 strain growth inhibition, stronger effect = higher value
# Outline: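 Cells of a genetically altered yeast strain, deficient in DNA damage repair, were treated with compound. Their growth was then compared with that of vehicle-treated cultures to give inhibition.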
# [15] = NCI Yeast Anticancer Drug Screen. Data for the rad18 strain (AID 177); conditions: S. cerevisiae rad18 mutant growth inhibition, stronger effect = higher value
# Outline: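 Compounds are applied to a repair-deficient yeast strain, and growth is compared with that of vehicle-treated cultures to give percent inhibition.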
# [16] = NCI Yeast Anticancer Drug Screen. Data for the wt2 strain (AID 169);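 note: 0% = growth of vehicle-treated yeast cultures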; conditions: S. cerevisiae wt2 strain growth inhibition, stronger effect = higher value
# Outline: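 Compound exposure of yeast; growth compared with vehicle controls; inhibition reported.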
# [17] = at 5.0 µM (retest, dose inferred, filed as 0.5)
# [18] = at 50.0 µM (retest, dose inferred, filed as 5.0)
smiles,measurement,setting,value
O=[N+]([O-])c1ccc(N/N=C/Cc2ccccc2)c([N+](=O)[O-])c1,growth inhibition,[1]; at 1.2 µM,-3%
same,growth inhibition,[1]; at 3.7 µM,-4%
same,growth inhibition,[1]; at 11.0 µM,-2%
same,growth inhibition,[1]; at 33.0 µM,2%
same,growth inhibition,[1]; at 100.0 µM,2%
same,growth inhibition,[2]; at 1.2 µM,-1%
same,growth inhibition,[2]; at 3.7 µM,-2%
same,growth inhibition,[2]; at 11.0 µM,-3%
same,growth inhibition,[2]; at 33.0 µM,-6%
same,growth inhibition,[2]; at 100.0 µM,-12%
same,growth inhibition,[3]; at 1.2 µM,-2%
same,growth inhibition,[3]; at 3.7 µM,10%
same,growth inhibition,[3]; at 11.0 µM,24%
same,growth inhibition,[3]; at 33.0 µM,46%
same,growth inhibition,[3]; at 100.0 µM,57%
same,growth inhibition,[4]; at 1.2 µM,-2%
same,growth inhibition,[4]; at 3.7 µM,1%
same,growth inhibition,[4]; at 11.0 µM,-1%
same,growth inhibition,[4]; at 33.0 µM,-2%
same,growth inhibition,[4]; at 100.0 µM,13%
same,growth inhibition,[5]; at 1.2 µM,0%
same,growth inhibition,[5]; at 3.7 µM,-2%
same,growth inhibition,[5]; [17],5%
same,growth inhibition,[5]; at 11.0 µM,4%
same,growth inhibition,[5]; at 33.0 µM,8%
same,growth inhibition,[5]; [18],20%
same,growth inhibition,[5]; at 50.0 µM,-3.75%
same,growth inhibition,[5]; at 100.0 µM,-2%
same,growth inhibition,[6]; at 1.2 µM,-4%
same,growth inhibition,[6]; at 3.7 µM,-1%
same,growth inhibition,[6]; [17],1%
same,growth inhibition,[6]; at 11.0 µM,2%
same,growth inhibition,[6]; at 33.0 µM,6%
same,growth inhibition,[6]; [18],12%
same,growth inhibition,[6]; at 50.0 µM,30.8%
same,growth inhibition,[6]; at 100.0 µM,4%
same,growth inhibition,[7]; at 1.2 µM,-5%
same,growth inhibition,[7]; at 3.7 µM,-2%
same,growth inhibition,[7]; at 11.0 µM,2%
same,growth inhibition,[7]; at 33.0 µM,7%
same,growth inhibition,[7]; at 100.0 µM,3%
same,growth inhibition,[8]; [17],3%
same,growth inhibition,[8]; [18],45%
same,growth inhibition,[8]; at 50.0 µM,25%
same,growth inhibition,[9]; at 1.2 µM,-3%
same,growth inhibition,[9]; at 3.7 µM,1%
same,growth inhibition,[9]; at 11.0 µM,4%
same,growth inhibition,[9]; at 33.0 µM,0%
same,growth inhibition,[9]; at 100.0 µM,-1%
same,growth inhibition,[10]; [17],7%
same,growth inhibition,[10]; [18],-3%
same,growth inhibition,[10]; at 50.0 µM,-7.05%
same,growth inhibition,[11]; at 1.2 µM,2%
same,growth inhibition,[11]; at 3.7 µM,2%
same,growth inhibition,[11]; [17],9%
same,growth inhibition,[11]; at 11.0 µM,12%
same,growth inhibition,[11]; at 33.0 µM,27%
same,growth inhibition,[11]; [18],74% (active)
same,growth inhibition,[11]; at 50.0 µM,67.2%
same,growth inhibition,[11]; at 100.0 µM,39%
same,growth inhibition,[12]; at 1.2 µM,-4%
same,growth inhibition,[12]; at 3.7 µM,-5%
same,growth inhibition,[12]; at 11.0 µM,0%
same,growth inhibition,[12]; at 33.0 µM,6%
same,growth inhibition,[12]; at 100.0 µM,11%
same,growth inhibition,[13]; at 1.2 µM,-4%
same,growth inhibition,[13]; at 3.7 µM,-1%
same,growth inhibition,[13]; at 11.0 µM,2%
same,growth inhibition,[13]; at 33.0 µM,9%
same,growth inhibition,[13]; at 100.0 µM,22%
same,growth inhibition,[14]; [17],1%
same,growth inhibition,[14]; [18],29%
same,growth inhibition,[14]; at 50.0 µM,12.1%
same,growth inhibition,[15]; at 1.2 µM,-2%
same,growth inhibition,[15]; at 3.7 µM,3%
same,growth inhibition,[15]; at 11.0 µM,11%
same,growth inhibition,[15]; at 33.0 µM,17%
same,growth inhibition,[15]; at 100.0 µM,21%
S=C1SCN(C2CCCCC2)CN1C1CCCCC1,growth inhibition,[1]; at 1.2 µM,-21%
same,growth inhibition,[1]; at 3.7 µM,-25%
same,growth inhibition,[1]; at 11.0 µM,-14%
same,growth inhibition,[1]; at 33.0 µM,-1%
same,growth inhibition,[1]; at 100.0 µM,55%
same,growth inhibition,[2]; at 1.2 µM,-21%
same,growth inhibition,[2]; at 3.7 µM,-29%
same,growth inhibition,[2]; at 11.0 µM,-29%
same,growth inhibition,[2]; at 33.0 µM,-21%
same,growth inhibition,[2]; at 100.0 µM,40%
same,growth inhibition,[3]; at 1.2 µM,-51%
same,growth inhibition,[3]; at 3.7 µM,-36%
same,growth inhibition,[3]; at 11.0 µM,-3%
same,growth inhibition,[3]; at 33.0 µM,44%
same,growth inhibition,[3]; at 100.0 µM,88% (active)
same,growth inhibition,[4]; at 1.2 µM,-72%
same,growth inhibition,[4]; at 3.7 µM,-45%
same,growth inhibition,[4]; at 11.0 µM,-2%
same,growth inhibition,[4]; at 33.0 µM,-23%
same,growth inhibition,[4]; at 100.0 µM,64%
same,growth inhibition,[5]; at 1.2 µM,-4%
same,growth inhibition,[5]; at 3.7 µM,-8%
same,growth inhibition,[5]; [17],44%
same,growth inhibition,[5]; at 11.0 µM,-1%
same,growth inhibition,[5]; at 33.0 µM,13%
same,growth inhibition,[5]; [18],99% (active)
same,growth inhibition,[5]; at 50.0 µM,47.5%
same,growth inhibition,[5]; at 100.0 µM,67%
same,growth inhibition,[6]; at 1.2 µM,-65%
same,growth inhibition,[6]; at 3.7 µM,-78%
same,growth inhibition,[6]; [17],56%
same,growth inhibition,[6]; at 11.0 µM,-64%
same,growth inhibition,[6]; at 33.0 µM,-28%
same,growth inhibition,[6]; [18],100% (active)
same,growth inhibition,[6]; at 50.0 µM,63.5%
same,growth inhibition,[6]; at 100.0 µM,58%
same,growth inhibition,[7]; at 1.2 µM,-31%
same,growth inhibition,[7]; at 3.7 µM,-25%
same,growth inhibition,[7]; at 11.0 µM,-24%
same,growth inhibition,[7]; at 33.0 µM,2%
same,growth inhibition,[7]; at 100.0 µM,45%
same,growth inhibition,[8]; [17],0%
same,growth inhibition,[8]; [18],94% (active)
same,growth inhibition,[8]; at 50.0 µM,72.3% (active)
same,growth inhibition,[9]; at 1.2 µM,-21%
same,growth inhibition,[9]; at 3.7 µM,-19%
same,growth inhibition,[9]; at 11.0 µM,-16%
same,growth inhibition,[9]; at 33.0 µM,-1%
same,growth inhibition,[9]; at 100.0 µM,19%
same,growth inhibition,[10]; [17],10%
same,growth inhibition,[10]; [18],81% (active)
same,growth inhibition,[10]; at 50.0 µM,31.1%
same,growth inhibition,[11]; at 1.2 µM,-18%
same,growth inhibition,[11]; at 3.7 µM,-10%
same,growth inhibition,[11]; [17],20%
same,growth inhibition,[11]; at 11.0 µM,-23%
same,growth inhibition,[11]; at 33.0 µM,22%
same,growth inhibition,[11]; [18],94% (active)
same,growth inhibition,[11]; at 50.0 µM,82.8% (active)
same,growth inhibition,[11]; at 100.0 µM,71% (active)
same,growth inhibition,[16]; at 1.2 µM,-37%
same,growth inhibition,[16]; at 3.7 µM,-35%
same,growth inhibition,[16]; at 11.0 µM,-39%
same,growth inhibition,[16]; at 33.0 µM,-22%
same,growth inhibition,[16]; at 100.0 µM,39%
same,growth inhibition,[12]; at 1.2 µM,-44%
same,growth inhibition,[12]; at 3.7 µM,-43%
same,growth inhibition,[12]; at 11.0 µM,-31%
same,growth inhibition,[12]; at 33.0 µM,-5%
same,growth inhibition,[12]; at 100.0 µM,79% (active)
same,growth inhibition,[14]; [17],34%
same,growth inhibition,[14]; [18],99% (active)
same,growth inhibition,[14]; at 50.0 µM,49.1%
same,growth inhibition,[15]; at 1.2 µM,-57%
same,growth inhibition,[15]; at 3.7 µM,-38%
same,growth inhibition,[15]; at 11.0 µM,-39%
same,growth inhibition,[15]; at 33.0 µM,-3%
same,growth inhibition,[15]; at 100.0 µM,64%
